# Experimental data taken from PubChem BioAssay (EPA / NIEHS).
# Records with an inconclusive call do not appear. Calls of active or inactive are those of the source. Rule for the calls: active = hit-call score of the fitted dose curve at least 0.9, where 1 is the maximum; inconclusive = response in the unintended direction; inactive = score below 0.9.
# Key:
# [1] = TOX21_p53_BLA_p3_viability: Viability Assessment in the Tox21 HCT-116 p53 Agonism Beta-lactamase Assay, Phase 3 (AID 2283593);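 note: cells exposed to compound for 16 h before reading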
# How it was run: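 HCT116 cells, 4000/well, dosed 5 h after plating by pin transfer (217-fold dilution from DMSO stock) and incubated 16 h at 37C, 5% CO2. Viability read as ATP luminescence with CellTiter-Glo after 30 min at room temperature.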
# [2] = biological target: Cellular tumor antigen p53 (Homo sapiens) (UniProt P04637); assay: TOX21_p53_BLA_p3_ratio: Tox21 HCT-116 p53 Agonism Beta-lactamase Assay, Ratio, Phase 3 (AID 2283596)
# Cellular tumor antigen p53 (Homo sapiens), sequence (P04637 whole entry, looked up): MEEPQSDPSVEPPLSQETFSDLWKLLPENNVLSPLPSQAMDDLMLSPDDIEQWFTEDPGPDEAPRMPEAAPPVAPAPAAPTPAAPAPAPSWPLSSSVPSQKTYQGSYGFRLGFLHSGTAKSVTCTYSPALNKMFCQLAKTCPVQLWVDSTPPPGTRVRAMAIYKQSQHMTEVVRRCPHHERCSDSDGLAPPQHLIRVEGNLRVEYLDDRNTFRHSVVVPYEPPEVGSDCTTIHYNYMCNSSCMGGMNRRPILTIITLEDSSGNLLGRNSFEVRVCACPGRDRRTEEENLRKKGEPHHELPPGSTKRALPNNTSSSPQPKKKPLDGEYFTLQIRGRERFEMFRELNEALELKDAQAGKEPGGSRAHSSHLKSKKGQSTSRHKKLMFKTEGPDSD
# How it was run: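 HCT116 p53-bla cells (4000/well) given compound in DMSO (217-fold dilution) after 5 h, incubated 16 h at 37C. CCF4-AM substrate 2 h at room temperature; 460/530 nm emission ratio, gain fitted against DMSO.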
# [3] = TOX21_p53_BLA_p4_viability: Viability Assessment in the Tox21 HCT-116 p53 Agonism Beta-lactamase Assay, Phase 4 (AID 2283597);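 note: hits lower the luminescence signal meaning cytotoxicity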
# How it was run: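 Following a 16 h exposure at 37C, the treated HCT116 wells were first read for the FRET ratio. They were then lysed with CellTiter-Glo, and ATP luminescence was recorded after 30 min at room temperature.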
# [4] = biological target: Cellular tumor antigen p53 (Homo sapiens) (UniProt P04637); assay: TOX21_p53_BLA_p4_ratio: Tox21 HCT-116 p53 Agonism Beta-lactamase Assay, Ratio, Phase 4 (AID 2283601)
# How it was run: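 HCT-116 p53 beta-lactamase reporter cells (4000/well) preincubated 5 h, then compound (217-fold dilution of DMSO stock) for 16 h at 37C. CCF4-AM substrate added 2 h at room temperature; 460/530 nm emission ratio fitted upward versus DMSO.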
# [5] = biological target: Cellular tumor antigen p53 (Homo sapiens) (UniProt P04637); assay: TOX21_p53_BLA_p5_ratio: Tox21 HCT-116 p53 Agonism Beta-lactamase Assay, Ratio, Phase 5 (AID 2283599)
# How it was run: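 HCT-116 p53-bla cells (4000/well) plated 5 h, dosed with compound (217-fold DMSO dilution) for 16 h at 37 C; CCF4-AM substrate 2 h at room temperature. Activity is the 460/530 nm emission ratio (405 nm excitation), fitted in gain-of-signal direction versus DMSO.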
# [6] = TOX21_p53_BLA_p5_viability: Viability Assessment in the Tox21 HCT-116 p53 Agonism Beta-lactamase Assay, Phase 5 (AID 2283600)
# How it was run: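 After the 460/530 nm beta-lactamase measurement, the wells received an ATP-detection luciferase reagent; signal was read 30 min later at RT. Compound treatment lasted 16 h on cells pre-incubated 5 h post-seeding.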
Compound,AC50 [1],outcome [2],outcome [3],outcome [4],outcome [1],outcome [5],outcome [6]
CCCCCCCCCCCCCCCC(=O)O[C@@H]1CC(C)=C(/C=C/C(C)=C/C=C/C(C)=C/C=C/C=C(C)/C=C/C=C(C)/C=C/C2=C(C)C[C@@H](OC(=O)CCCCCCCCCCCCCCC)CC2(C)C)C(C)(C)C1,36.2 µM (active),inactive,inactive,inactive,–,–,–
O=c1oc2c(O)c(O)cc3c(=O)oc4c(O)c(O)cc1c4c23,–,inactive,–,–,inactive,inactive,–
CC1CCCCN1CCCOC(=O)c1ccccc1 (stereo not given),–,–,inactive,–,inactive,–,–
O=C(Cn1c(=O)sc2ccc(Cl)cc21)N1CCN(CCO)CC1,–,inactive,inactive,inactive,inactive,–,inactive
Cc1ccc(S(=O)(=O)NC(=O)NC2CCCC2)cc1,–,inactive,–,inactive,inactive,inactive,inactive
BrC(Br)C(Br)Br,–,inactive,–,–,inactive,inactive,inactive
O=C(/C=C/c1ccc(O)c(O)c1)O[C@@H](C(=O)O)[C@@H](OC(=O)/C=C/c1ccc(O)c(O)c1)C(=O)O,–,inactive,–,inactive,inactive,inactive,inactive
COC(=O)NN,–,inactive,–,–,inactive,–,inactive
CC#N,–,inactive,–,–,inactive,inactive,–
Oc1ccc(CCNCCCCCCNCCc2ccccc2)cc1O,–,inactive,inactive,inactive,inactive,–,inactive
O=C(O)c1cc(C(=O)O)cc(C(=O)O)c1,–,inactive,inactive,inactive,inactive,inactive,–
CN(C)CCCNCCCN,–,inactive,–,inactive,inactive,inactive,–
COc1ccc(CC2c3cc(OC)c(OC)cc3CC[N+]2(C)CCC(=O)OCCCCCOC(=O)CC[N+]2(C)CCc3cc(OC)c(OC)cc3C2Cc2ccc(OC)c(OC)c2)cc1OC (stereo not given),–,–,inactive,–,inactive,–,–
